Consider 37 molecules from PubChem BioAssay (NCI).

The panel holds about 79,000 compounds, 15% with a hit somewhere; the sample as a whole holds those more often. A number with no mark means an inactive call. Activity calls are given as the source filed them. No stated cut-off is given here; in the data, active means growth inhibition above about 70%; inactive means the rest.

A short description of assay [1]: NCI Yeast Anticancer Drug Screen. Data for the rad50 strain (AID 155).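 Further: 0% = growth of vehicle-only cultures of the same strain.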 The note with it: S. cerevisiae rad50 strain growth inhibition; at 50.0 µM; active compounds read high. An outline of the steps:
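Compounds were tested on a yeast strain with an engineered DNA damage repair alteration; the reported value is growth inhibition normalised to vehicle treatment.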

The nature of assay [2]: NCI Yeast Anticancer Drug Screen. Data for the mec2-1 strain (AID 157). The note with it: S. cerevisiae mec2-1 strain, at 50.0 µM, active compounds read high. In short, it runs like this:
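Cells of the genetically defined mec2-1 yeast strain are incubated with test compound. Inhibition of growth is calculated against vehicle-treated controls.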

Assay [3] can be described thus: NCI Yeast Anticancer Drug Screen. Data for the sgs1 mgt1 strain (AID 161).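 Further: 0% = growth of cultures given vehicle only.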 The note with it: S. cerevisiae sgs1 mgt1 strain, at 50.0 µM, active compounds read high. An outline of the steps:
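Inhibition of yeast growth, normalised to vehicle-treated controls, is reported for a strain bearing genetic alterations in DNA damage repair.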

A short description of assay [4]: NCI Yeast Anticancer Drug Screen. Data for the cln2 rad14 strain (AID 165).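 Further: 0% = growth equal to vehicle treated cultures.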 As to conditions: S. cerevisiae cln2 rad14 strain, at 50.0 µM, active compounds read high. In short, it runs like this:
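The screen exposed genetically defined yeast (cln2 rad14) to test compounds and scored growth inhibition relative to vehicle-treated controls.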

A short description of assay [5]: NCI Yeast Anticancer Drug Screen. Data for the bub3 strain (AID 167). The note with it: S. cerevisiae bub3 mutant strain, at 50.0 µM, active compounds read high. An outline of the steps: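 Growth of a checkpoint-deficient yeast mutant is measured after compound exposure. Values represent inhibition relative to vehicle.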
A short description of assay [6]: NCI Yeast Anticancer Drug Screen. Data for the mlh1 rad18 strain (AID 175). The note with it: S. cerevisiae mlh1 rad18 strain growth inhibition; at 50.0 µM; active compounds read high. In short, it runs like this: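 Compound-treated yeast growth, normalised to vehicle controls. Strain bears defined DNA repair mutations.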

Take `CCCCCCCCC[N+]12CC[N+](CCCCCCCCC)(CC1)CC2`: the growth inhibition in assay [1] is 8.2%; in assay [2], 15.2%; in assay [3] it was -4.9%; in assay [4], 2.15%; in assay [5], 8.8%; in assay [6], 5.25%.
In the case of `C=C1C(=O)O[C@@H]2C[C@]3(C)[C@@H](C[C@H]12)[C@](C)(O)CC[C@@H]3O`, the growth inhibition is 5.65% in assay [1]; -10.1% in assay [2]; 1.5% in assay [3]; -37.5% in assay [4]; 7.5% in assay [5]; 0.3% in assay [6].
For the molecule `Brc1c(CCc2ccc3ccccc3c2Br)ccc2ccccc12`, the growth inhibition was 0.1% in assay [1]; 10.2% in assay [2]; 13.2% in assay [3]; -6.75% in assay [4]; -2.8% in assay [5]; 19.6% in assay [6].
As to `CC(=O)N1CC/C(=C\c2ccccc2)C1=O`, the growth inhibition is -10.1% in assay [1]; -7.25% in assay [2]; -12.5% in assay [3]; -6.85% in assay [4]; 0.25% in assay [5]; -3.2% in assay [6].
`O=C1c2cscc2C(=O)c2c(OCc3ccccc3)ccc(OCc3ccccc3)c21`: the growth inhibition in assay [1] was 3.7%; in assay [2] it was 6.65%; in assay [3] it was -7.45%; in assay [4], -5.3%; in assay [5] it was 1.95%; in assay [6] it was 7.4%.
Take `O=C(O)C(Cc1ccc2c(c1)CCC2)(Cc1ccc2c(c1)CCC2)C(=O)O`: the growth inhibition in assay [1] was 26.9%; in assay [2] it was 13.3%; in assay [3] it was -4%; in assay [4], 33.3%; in assay [5] it was 22.8%; in assay [6], 12.1%.
On to `O=C(Nc1ccc(F)c([N+](=O)[O-])c1)N(Cc1ccccc1)c1ccccc1`, for which the growth inhibition in assay [1] is 8.05%; in assay [2] it was 1.05%; in assay [3], 1.55%; in assay [4], 5.95%; in assay [5], 26.9%; in assay [6], 16.9%.
As for `O=C(NC(CSC(=O)OCc1ccccc1)C(=O)Oc1ccc([N+](=O)[O-])cc1)OCc1ccccc1` (configuration not stated), the growth inhibition was 16.3% in assay [1]; -7.4% in assay [2]; 3.45% in assay [3]; -23.8% in assay [4]; -0.45% in assay [5]; 2.4% in assay [6].
As to `O=C1c2ccccc2-c2c1cccc2[N+](=O)[O-]`, the growth inhibition in assay [1] is 48%; in assay [2] it was 23.9%; in assay [3], 9.55%; in assay [4], -62.5%; in assay [5], -18.3%; in assay [6], 42.5%.
In the case of `CN(C)CCCC1c2ccccc2Oc2ccc(C(F)(F)F)cc21` (configuration not stated), the growth inhibition is -9.45% in assay [1]; -28.4% in assay [2]; -11.9% in assay [3]; -25.1% in assay [4]; 41.9% in assay [5]; 31.2% in assay [6].
`CC12CCC3c4ccc(O)cc4C(=O)CC3C1CCC2O` (configuration not stated): the growth inhibition in assay [1] is -16.1%; in assay [2], 7.6%; in assay [3] it was 5.8%; in assay [4], -29.8%; in assay [5], -11.2%; in assay [6], -17.6%.
`CCOC(=O)c1c[nH]c2c(C(F)(F)F)cccc2c1=O`: the growth inhibition in assay [1] was 15.6%; in assay [2] it was -9.1%; in assay [3], 1.55%; in assay [4] it was 8.75%; in assay [5], 24.6%; in assay [6], 14.6%.
Regarding `NC(=O)CC(NC(=O)C(F)(F)F)C(=O)O` (configuration not stated), the growth inhibition is -15.3% in assay [1]; -22.9% in assay [2]; -13.4% in assay [3]; -6.85% in assay [4]; -14.2% in assay [5]; -24.2% in assay [6].
For `O=C(O)c1nn(-c2ccc(Cl)cc2)c2c1C(=O)c1ccccc1C2=O`, the growth inhibition in assay [1] is 20.9%; in assay [2], 14.7%; in assay [3] it was -1.75%; in assay [4] it was 14.1%; in assay [5], 12%; in assay [6] it was 4.65%.
Turning to `O=S(=O)(O)Cc1ccccc1`, the growth inhibition in assay [1] is -29.9%; in assay [2], -21.9%; in assay [3], -19.1%; in assay [4], -24.4%; in assay [5], 2.45%; in assay [6], 2.35%.
For the molecule `[Cu+2].[NH-]C(CC(=O)O)C(=O)O.[NH-]C(CC(=O)O)C(=O)O` (configuration not stated), the growth inhibition in assay [1] was -35.3%; in assay [2] it was -11.7%; in assay [3] it was -13.7%; in assay [4], 64.4%; in assay [5] it was -61.3%; in assay [6], -3.45%.
With `c1ccc(-c2cccc(-c3cccc(-c4ccccc4)c3)c2)cc1`, the growth inhibition was 18.1% in assay [1]; 0.6% in assay [2]; 7.5% in assay [3]; -47.9% in assay [4]; 16.8% in assay [5]; -6.65% in assay [6].
For `CCCOc1ncnc2nc[nH]c12`, the growth inhibition was 7.3% in assay [1]; -6.05% in assay [2]; 1.55% in assay [3]; -6.4% in assay [4]; 5.3% in assay [5]; 19.7% in assay [6].
`CCOc1ccc(Br)cc1/C=N\NC(=O)c1ccccc1N(C)C`: the growth inhibition in assay [1] was -8.8%; in assay [2] it was -11.6%; in assay [3] it was -16.8%; in assay [4], -23.6%; in assay [5], -2.25%; in assay [6], -11.2%.
Turning to `COc1ccc(CC(N)C(=O)N2CCCCC2)cc1` (configuration not stated), the growth inhibition was 8.45% in assay [1]; 0.8% in assay [2]; 13.2% in assay [3]; 8.15% in assay [4]; 8.4% in assay [5]; 6.75% in assay [6].
Turning to `Cn1c(=O)c(Br)c(C=O)n(CCO[N+](=O)[O-])c1=O`, the growth inhibition is -8.25% in assay [1]; 32% in assay [2]; 3.85% in assay [3]; 15.6% in assay [4]; 38.6% in assay [5]; -27.6% in assay [6].
As to `Cc1cccnc1C(=O)O.[Cu+2]`, the growth inhibition in assay [1] was -9.55%; in assay [2], -0.45%; in assay [3], -29.1%; in assay [4] it was -45.2%; in assay [5] it was -32.8%; in assay [6] it was -7.4%.
Take `CCC[n+]1ccc(CCS(=O)(=O)c2ccc(N)cc2)cc1`: the growth inhibition in assay [1] is 6.15%; in assay [2] it was -6.55%; in assay [3] it was 1.9%; in assay [4], -6%; in assay [5], 21.4%; in assay [6], -16.7%.
Consider `CC(C)=C1C(=O)C[C@]2(C)C[C@H]3/C(=C(/C)CCC12)CC[C@@]3(C)O` (some centres not stated), for which the growth inhibition in assay [1] was 46.5%; in assay [2], -1.25%; in assay [3], 2%; in assay [4], 28.6%; in assay [5] it was -6.05%; in assay [6] it was -8.4%.
Consider `COC/C=C\COC`, for which the growth inhibition in assay [1] was 3.45%; in assay [2], 5%; in assay [3], 17.6%; in assay [4], -2.15%; in assay [5], -6.3%; in assay [6] it was 22.1%.
With `O=C(CC(O)(C(F)(F)F)C(F)(F)F)C(CCCl)C(O)(C(F)(F)F)C(F)(F)F` (configuration not stated), the growth inhibition in assay [1] is 17.6%; in assay [2] it was 18.9%; in assay [3], 41.6%; in assay [4], 21.4%; in assay [5] it was 8.05%; in assay [6], 38.8%.
On to `c1ccc(CCCCc2ccc(CCCCc3ccccc3)cc2)cc1`, for which the growth inhibition in assay [1] is 12.2%; in assay [2] it was -3.55%; in assay [3], -2.45%; in assay [4] it was -6.35%; in assay [5], -2.2%; in assay [6], 6.1%.
For the molecule `Cc1cc(C)nc(NS(=O)(=O)c2ccc(NC(=O)c3cccn4c(=O)c5ccccc5nc34)cc2)n1`, the growth inhibition in assay [1] was 12.7%; in assay [2], 0.6%; in assay [3], 16.9%; in assay [4] it was 27.6%; in assay [5], 27.1%; in assay [6], 0.25%.
`N#Cc1nnn2c1nc(N)c1c(Cl)cccc12`: the growth inhibition is 0.75% in assay [1]; -17.1% in assay [2]; -4.6% in assay [3]; -0.05% in assay [4]; -11.8% in assay [5]; -8.35% in assay [6].
Consider `O=c1[nH]c(=O)n(C2OC(CO)C(O)C2O)cc1OCCCc1ccccc1` (configuration not stated), for which the growth inhibition is -23.1% in assay [1]; -1.8% in assay [2]; 16.4% in assay [3]; 31.2% in assay [4]; -5.45% in assay [5]; 8.75% in assay [6].
For `COc1cc(C=O)c(-c2cc(OC)c(OC)cc2C=O)cc1OC`, the growth inhibition in assay [1] was 5.9%; in assay [2], -6.65%; in assay [3], -8.8%; in assay [4], 0.2%; in assay [5], -12.4%; in assay [6], -2.15%.
On to `COC(=O)c1ccc(/C=C/c2cc(O)ccc2O)cc1`, for which the growth inhibition in assay [1] is 16.5%; in assay [2], 25.8%; in assay [3], 56.6%; in assay [4], 44.5%; in assay [5], 52.5%; in assay [6] it was 75% (active).
As for `COc1cc2c(cc1OC)C(=O)N(c1ccc(OCCN3CCCC3)cc1)C2=O`, the growth inhibition in assay [1] is -20.7%; in assay [2], -17.9%; in assay [3], 4.7%; in assay [4] it was 19.4%; in assay [5] it was 15.8%; in assay [6] it was -10.4%.
Consider `OCCCCCCCCCCCBr`, for which the growth inhibition in assay [1] is 28.4%; in assay [2], 4.05%; in assay [3], -3.1%; in assay [4], -27.1%; in assay [5], 9.4%; in assay [6], 17.1%.
Take `CC(=O)NNC(=S)/N=C\c1c(O)[nH]c(=O)[nH]c1=O`: the growth inhibition was -23.1% in assay [1]; -30.1% in assay [2]; -15.4% in assay [3]; -0.6% in assay [4]; -4% in assay [5]; -9.85% in assay [6].
Consider `CC(C)CCC[C@@H](C)[C@H]1CC[C@H]2[C@@H]3CC[C@H]4CC5(C[C@]4(C)[C@H]3CC[C@]12C)Nc1ccccc1S5` (some centres not stated), for which the growth inhibition was -8.05% in assay [1]; -19.9% in assay [2]; -6.2% in assay [3]; 4.55% in assay [4]; -25.9% in assay [5]; -40.7% in assay [6].
With `CCOC(=O)CNC(=O)C(Cc1ccccc1)NC(=O)CNC(=O)OCc1ccccc1` (configuration not stated), the growth inhibition in assay [1] is 22.4%; in assay [2], 8.6%; in assay [3], 15.5%; in assay [4], 20.4%; in assay [5] it was 0.75%; in assay [6] it was 20.8%.
